From PubChem BioAssay come the findings set out here.

The source made the active and inactive calls.

The nature of assay [1]: small molecules captured by biotinylated probe aFSTL3 – biochemical, small-molecule microarray, fluorescence 635/667, stem cell growth factor project, primary screen (AID 1064).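 Further: measures binding of the biotinylated anti-FSTL3 antibody to printed compounds.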 To be noted: higher = more signal.
The nature of assay [2]: binders from COS7 lysate, DM2A8 probe, primary screen, torsin A project, cell lysate, small-molecule microarray, fluorescence 635/667 (AID 1065). To be noted: higher = more signal, COS7 lysate expressing mutant human TOR1A.
A short description of assay [3]: small molecules captured by biotinylated probe aFGF2 – biochemical, small-molecule microarray, fluorescence 635/667, stem cell growth factor project, primary screen (AID 1067).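 Further: measures binding of biotinylated aFGF2 protein to printed compounds on slides; z-score merges feature fluorescence and signal-to-noise across triplicate slides.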 Particulars: higher = more signal.
Assay [4] in a line: small molecules captured by biotinylated probe aFGF10 – biochemical, small-molecule microarray, fluorescence 635/667, stem cell growth factor project, primary screen (AID 1071).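 Further: score merges 667 nm spot intensity and signal to noise from triplicate slides.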 Particulars: higher = more signal.
Assay [5] concerns the target Neurogenic locus notch homolog protein 2 (Homo sapiens) (UniProt Q04721). Nature of the assay: small molecules binding Notch2 protein – biochemical, small-molecule microarray, 635 nm fluorescence, stem cell growth factors, primary screen (AID 1073). Particulars: higher = more signal.
Assay [6] has as its target Pro-neuregulin-1, membrane-bound isoform (Homo sapiens) (UniProt Q02297). Kind of assay: small molecules binding neuregulin-1 protein – biochemical, small-molecule microarray, fluorescence 635/667, psychiatric disease protein project, primary screen (AID 1075).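 Further: score combines 667 nm spot fluorescence with signal to noise.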 To be noted: NRG1 binding, 635 nm fluorescence, higher = more signal.
The test system of assay [7] is Neuregulin-1 EGF-like domain. Kind of assay: small molecules binding NRG1 EGF domain – biochemical, small-molecule microarray, 635 nm fluorescence, primary screen (AID 1081).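 Further: binding of the protein to compounds printed on small-molecule microarray slides.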 To be noted: higher = more signal.
Assay [8] can be described thus: FRG1 expression reporter modulators in myotubes – cell-based, C2C12 myotubes, firefly/Renilla luciferase, luminescence, FRG1 inhibition for FSHD, primary screen (AID 1084). To be noted: FRG1 promoter luciferase, higher = more signal, called active from +8 up or from −8 down.
The nature of assay [9]: small molecules captured by biotinylated probe aFST – biochemical, small-molecule microarray, fluorescence 635/667, stem cell growth factor project, primary screen (AID 1086).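 Further: score merges 667 nm fluorescence with signal-to-noise of each printed compound spot.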 Particulars: higher = more signal.
A short description of assay [10]: binders of probe aHhip on microarray, primary screen, stem cell growth factor project, biochemical, small-molecule microarray, fluorescence 635/667 (AID 1087).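 Further: score merges spot fluorescence at 667nm with spot signal to noise ratio.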 Particulars: higher = more signal.
The subject of assay [11] is PRMT1 (protein arginine N-methyltransferase 1). Nature of the assay: small molecules binding arginine methyltransferase PRMT1 – biochemical, small-molecule microarray, 635 nm fluorescence, primary screen (AID 1088).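 Further: binding of Prmt1 protein to compounds spotted on small-molecule microarray slides.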 To be noted: higher = more signal.
Assay [12] is described as follows: growth effects on S. cerevisiae YJM789 – YJM789 clinical isolate, OD600, 24 h, basal, primary screen (AID 1089).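 Further: growth of clinical yeast isolate S. cerevisiae YJM 789 seeded 1000 cells per well; test concentration not given here.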 To be noted: higher = more signal, called active from +8 up or from −8 down.
The nature of assay [13]: S. pombe growth modifiers, basal conditions – strain 972, OD600, 24 h, no modulator, primary screen (AID 1090).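 Further: basal condition with compound alone and no growth modifier present; test concentration not given here.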 To be noted: S. pombe 972 growth, higher = more signal, called active from +8 up or from −8 down.
Assay [14] in a line: budding yeast growth modifiers under rapamycin – strain BY4716, OD600, 96 h, primary screen (AID 1091). Further: test concentration not given here. Particulars: S. cerevisiae BY4716 + rapamycin, higher = more signal, called active from +8 up or from −8 down.
For assay [15], the target named is Torsin-1A-interacting protein 2 (Homo sapiens) (UniProt Q8NFQ8). Kind of assay: small molecules binding lysate-expressed LULL1 – cell lysate, human LULL1 lysate, 635/667 nm fluorescence, primary screen (AID 1092).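 Further: probe is lysate of COS7 cells overexpressing human LULL1; score merges per-feature 667 nm fluorescence with signal-to-noise.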 Particulars: small-molecule microarray, hLULL1 lysate binding, 635 nm fluorescence; higher = more signal.
Torsin-1A-interacting protein 2 (Homo sapiens), sequence (Q8NFQ8 whole entry, looked up): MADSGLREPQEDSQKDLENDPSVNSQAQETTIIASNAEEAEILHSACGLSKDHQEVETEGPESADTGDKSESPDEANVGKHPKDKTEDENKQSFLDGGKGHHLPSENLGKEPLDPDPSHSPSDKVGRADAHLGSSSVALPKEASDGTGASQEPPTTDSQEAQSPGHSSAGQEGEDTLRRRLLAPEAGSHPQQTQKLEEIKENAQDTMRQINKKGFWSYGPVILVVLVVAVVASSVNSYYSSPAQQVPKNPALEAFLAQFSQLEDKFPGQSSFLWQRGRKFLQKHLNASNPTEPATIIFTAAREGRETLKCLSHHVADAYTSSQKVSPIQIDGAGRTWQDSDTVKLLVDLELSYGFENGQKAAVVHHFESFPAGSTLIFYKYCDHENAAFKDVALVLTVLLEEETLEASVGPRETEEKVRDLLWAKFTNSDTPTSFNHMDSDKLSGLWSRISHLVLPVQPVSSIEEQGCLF
A short description of assay [16]: optical density change of DRC41 E. coli – strain DRC41, OD650, 24 h, E. coli filamentation project, primary screen (AID 1093).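 Further: MC1000 strain lacking acrAB efflux and sulA so SOS filamentation is blocked; test concentration not given here.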 Particulars: E. coli DRC41 growth, higher = more signal, called active from +8 up or from −8 down.
Assay [17] is described as follows: probe aLefty2 binding to arrayed compounds – biochemical, biotinylated probe, 635/667 nm fluorescence, primary screen (AID 1094).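 Further: score merges spot fluorescence near 667 nm with spot signal-to-noise ratio.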 To be noted: small-molecule microarray, higher = more signal.
For assay [18], the system named is Noggin (protein binding on small-molecule microarray). Kind of assay: small molecules binding Noggin protein – biochemical, 635/667 nm fluorescence, primary screen (AID 1095).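 Further: score merges 667 nm feature fluorescence with signal to noise over triplicate slides.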 To be noted: 635 nm fluorescence, higher = more signal.
For assay [19], the target named is Neurogenic locus notch homolog protein 3 (Homo sapiens) (UniProt Q9UM47). Kind of assay: small molecules binding NOTCH3 protein – biochemical, 635/667 nm fluorescence, primary screen (AID 1096). Particulars: small-molecule microarray, 635 nm fluorescence, higher = more signal.
Neurogenic locus notch homolog protein 3 (Homo sapiens), sequence (Q9UM47 whole entry, looked up): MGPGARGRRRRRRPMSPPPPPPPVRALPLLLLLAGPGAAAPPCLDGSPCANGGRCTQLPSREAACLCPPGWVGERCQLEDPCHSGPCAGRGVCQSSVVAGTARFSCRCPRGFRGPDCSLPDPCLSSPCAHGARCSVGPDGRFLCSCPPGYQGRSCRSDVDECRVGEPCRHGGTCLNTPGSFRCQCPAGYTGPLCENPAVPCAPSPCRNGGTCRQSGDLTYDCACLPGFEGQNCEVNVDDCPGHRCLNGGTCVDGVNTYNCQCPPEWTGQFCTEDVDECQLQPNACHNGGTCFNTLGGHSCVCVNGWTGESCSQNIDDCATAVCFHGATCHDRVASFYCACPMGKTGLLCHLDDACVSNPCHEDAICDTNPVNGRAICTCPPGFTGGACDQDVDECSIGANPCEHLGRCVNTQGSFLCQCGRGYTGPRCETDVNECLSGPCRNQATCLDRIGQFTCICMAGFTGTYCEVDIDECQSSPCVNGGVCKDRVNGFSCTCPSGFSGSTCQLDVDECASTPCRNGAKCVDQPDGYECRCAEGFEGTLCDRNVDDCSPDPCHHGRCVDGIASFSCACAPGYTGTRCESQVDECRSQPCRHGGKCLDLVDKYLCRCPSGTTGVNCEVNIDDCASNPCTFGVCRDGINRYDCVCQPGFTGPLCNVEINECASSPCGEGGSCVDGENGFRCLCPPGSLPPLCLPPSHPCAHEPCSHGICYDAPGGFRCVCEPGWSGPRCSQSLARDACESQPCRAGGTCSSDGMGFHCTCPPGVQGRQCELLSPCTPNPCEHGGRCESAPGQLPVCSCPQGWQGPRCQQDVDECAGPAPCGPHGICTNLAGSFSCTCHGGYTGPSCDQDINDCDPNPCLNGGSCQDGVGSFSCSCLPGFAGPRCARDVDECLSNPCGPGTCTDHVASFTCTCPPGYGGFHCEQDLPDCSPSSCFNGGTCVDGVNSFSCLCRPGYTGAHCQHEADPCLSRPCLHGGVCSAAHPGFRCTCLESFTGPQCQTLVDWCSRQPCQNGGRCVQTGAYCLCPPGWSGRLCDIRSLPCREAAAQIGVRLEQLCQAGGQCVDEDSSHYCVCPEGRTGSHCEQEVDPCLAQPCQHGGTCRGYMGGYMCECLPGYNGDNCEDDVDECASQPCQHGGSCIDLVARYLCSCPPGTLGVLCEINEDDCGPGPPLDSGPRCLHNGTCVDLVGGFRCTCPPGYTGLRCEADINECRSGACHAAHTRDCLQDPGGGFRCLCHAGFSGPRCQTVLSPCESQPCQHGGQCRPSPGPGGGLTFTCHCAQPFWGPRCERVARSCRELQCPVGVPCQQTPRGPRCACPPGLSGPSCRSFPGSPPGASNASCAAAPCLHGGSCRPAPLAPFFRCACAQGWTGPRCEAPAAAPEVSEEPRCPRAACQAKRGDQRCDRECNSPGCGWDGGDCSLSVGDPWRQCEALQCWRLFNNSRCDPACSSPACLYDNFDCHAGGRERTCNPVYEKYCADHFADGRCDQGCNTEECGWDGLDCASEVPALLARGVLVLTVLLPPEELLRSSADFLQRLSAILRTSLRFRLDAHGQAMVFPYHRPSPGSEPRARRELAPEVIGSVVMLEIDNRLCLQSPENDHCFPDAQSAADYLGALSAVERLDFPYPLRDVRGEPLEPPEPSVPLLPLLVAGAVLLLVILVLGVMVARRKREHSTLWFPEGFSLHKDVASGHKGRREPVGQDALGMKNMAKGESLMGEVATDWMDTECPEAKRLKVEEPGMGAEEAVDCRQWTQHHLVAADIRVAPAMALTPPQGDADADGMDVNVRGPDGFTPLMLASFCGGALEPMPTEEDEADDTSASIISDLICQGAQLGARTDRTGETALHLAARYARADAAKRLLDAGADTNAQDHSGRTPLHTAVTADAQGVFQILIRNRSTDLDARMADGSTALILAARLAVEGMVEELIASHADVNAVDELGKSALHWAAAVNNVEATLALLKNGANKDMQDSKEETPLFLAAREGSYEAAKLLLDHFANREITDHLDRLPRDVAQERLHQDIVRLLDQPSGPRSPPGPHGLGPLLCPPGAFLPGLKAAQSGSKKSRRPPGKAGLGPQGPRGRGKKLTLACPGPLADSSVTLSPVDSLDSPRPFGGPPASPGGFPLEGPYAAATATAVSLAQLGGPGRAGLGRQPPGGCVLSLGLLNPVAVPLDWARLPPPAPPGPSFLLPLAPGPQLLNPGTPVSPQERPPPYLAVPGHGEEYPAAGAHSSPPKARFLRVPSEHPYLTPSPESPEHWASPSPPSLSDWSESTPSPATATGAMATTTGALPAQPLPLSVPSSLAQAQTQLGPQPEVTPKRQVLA
The nature of assay [20]: probe aEGFR binding to arrayed compounds – biochemical, biotinylated probe, 635/667 nm fluorescence, primary screen (AID 1097).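 Further: probe is a biotinylated anti-EGFR antibody binding compounds printed on slides; score combines fluorescence near 667 nm and signal to noise of each spot.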 Particulars: small-molecule microarray, higher = more signal.

Pro-neuregulin-1, membrane-bound isoform (Homo sapiens), sequence (Q02297 whole entry, looked up, the tested form may be a part, canonical isoform): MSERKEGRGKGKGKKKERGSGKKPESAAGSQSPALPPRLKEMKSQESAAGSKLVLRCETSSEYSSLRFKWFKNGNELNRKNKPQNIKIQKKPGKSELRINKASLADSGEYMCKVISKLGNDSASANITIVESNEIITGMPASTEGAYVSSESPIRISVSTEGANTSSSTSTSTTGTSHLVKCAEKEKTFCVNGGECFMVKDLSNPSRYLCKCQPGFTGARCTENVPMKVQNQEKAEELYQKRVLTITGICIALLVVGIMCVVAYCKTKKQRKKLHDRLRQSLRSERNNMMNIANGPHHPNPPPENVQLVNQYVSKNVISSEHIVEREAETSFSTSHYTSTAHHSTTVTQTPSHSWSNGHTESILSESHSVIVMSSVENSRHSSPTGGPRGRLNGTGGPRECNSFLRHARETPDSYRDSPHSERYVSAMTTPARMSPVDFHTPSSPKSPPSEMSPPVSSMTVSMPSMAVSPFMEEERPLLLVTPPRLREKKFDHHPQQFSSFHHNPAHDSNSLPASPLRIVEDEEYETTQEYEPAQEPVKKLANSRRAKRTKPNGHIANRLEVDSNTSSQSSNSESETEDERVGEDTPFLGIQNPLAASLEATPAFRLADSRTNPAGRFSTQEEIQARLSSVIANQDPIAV

In the case of `Cc1ccc(S[C@]2(C(=O)NC3CC3)CC(=O)N(Cc3ccccc3)[C@@H]2c2ccc(CO)cc2I)cc1`, the composite z-score is 0.433 in assay [1]; -0.703 in assay [2]; -0.146 in [3]; 0.333 in [4]; -0.823 in [5]; 1.23 in assay [6]. Also, the composite z-score in assay [7] is 0.966; in [9] it was -0.73; in [10], -0.0047; in [11], 1.23; in assay [15], 2.35; in [17], -0.012. Also, the composite z-score in [18] was -0.809; in [19] it was -0.738; in assay [20], -0.286. Moreover, the z-score in [8] is -2.74 (inactive); in [12], 0.0136 (inactive); in assay [13], -3.59 (inactive); in assay [14], 0.0377 (inactive); in assay [16], 0.45 (inactive).
Turning to `CC1(C)[C@@H]2CC(C(O)C3C=CC4C(=O)N(c5ccccc5)C(=O)C4N3Nc3ccc([N+](=O)[O-])cc3)=C[C@H]1C2` (stereo not given in full), the composite z-score was -0.204 in assay [1]; 0.325 in assay [2]; -0.0834 in assay [3]; 0.873 in assay [4]; 1.7 in assay [5]; 1.88 in assay [6]. Further, the composite z-score in assay [7] was 1.2; in assay [9] it was 0.352; in assay [10], -0.0852; in [11] it was 1.55; in [15], 3.71; in assay [17], 0.109. The composite z-score in assay [18] was 0.375; in assay [19], 1.03; in [20] it was 0.184. In addition, the z-score in assay [8] is -1.08 (inactive); in assay [12], -0.0209 (inactive); in [13] it was 0.287 (inactive); in assay [14], 2.09 (inactive); in assay [16] it was -0.692 (inactive).
Take `O=C(N1CCCCC1)[C@]1(Cc2ccccc2)N=C(c2ccc(OCCCO)cc2)O[C@@H]1c1ccccc1`: the composite z-score was 0.542 in [1]; 0.0149 in [2]; -0.0183 in assay [3]; 0.541 in [4]; 1.51 in assay [5]; 1.03 in [6]. The composite z-score in assay [7] was 0.884; in assay [9] it was 0.979; in [10], 0.289; in assay [11], 1.28; in assay [15] it was 2.84; in assay [17], 0.18. Besides, the composite z-score in assay [18] is -0.281; in assay [19], 0.586; in [20], 0.303. Moreover, the z-score is -0.636 (inactive) in assay [8]; -0.425 (inactive) in assay [12]; -1.52 (inactive) in assay [13]; 3.64 (inactive) in assay [14]; -0.331 (inactive) in [16].
On to `O=C(NCCN1CCOCC1)C1N=C(c2ccc(OCCCO)cc2)N(c2ccccc2)O1` (stereo not given), for which the composite z-score in assay [1] is 0.377; in assay [2], 1.4; in [3] it was 0.071; in assay [4], 0.318; in assay [5], 1.48; in [6] it was 0.561. Also, the composite z-score turned out to be 1.3 in assay [7]; 0.524 in [9]; 0.075 in assay [10]; 1.54 in assay [11]; 3.22 in assay [15]; 0.443 in assay [17]. For the same compound, the composite z-score in assay [18] is 1.19; in assay [19], 0.0538; in [20] it was -0.0099. In addition, the z-score in assay [8] is 4.31 (inactive); in assay [12], -0.101 (inactive); in assay [13], -0.251 (inactive); in [14], -0.36 (inactive); in [16], 1 (inactive).
Consider `COC(=O)[C@@]1(Cc2ccc(F)cc2)[C@H]2c3cc(C(=O)N(C)C)n(Cc4cc(F)c(F)c(F)c4)c3C[C@H]2CN1C(=O)c1ccccc1`, for which the composite z-score in [1] is 0.293; in assay [2], -0.528; in [3] it was 0.261; in assay [4] it was 0.593; in [5] it was 1.77; in assay [6], 1.61. Further, the composite z-score was 0.971 in assay [7]; 1.88 in [9]; 0.142 in assay [10]; -0.0972 in assay [11]; 3.07 in assay [15]; 0.376 in [17]. Moreover, the results for the composite z-score in assay [18], in assay [19] and in assay [20] were -0.592, 1.03 and 0.487, respectively. Also, the z-score was 0.621 (inactive) in [8]; 0.0065 (inactive) in assay [12]; 1.72 (inactive) in assay [13]; 2.54 (inactive) in assay [14]; -0.535 (inactive) in assay [16].
